# Experimental data as given in the supplement of paper PMC6555819.
# Tested on: THRa homodimer (NR concentration 90 nM)
# Experiment: PBM binding z-score (relative to random genomic background probes); higher = stronger binding; sequences stand for … in GC…GCGATTGACAGCGTAGAATGAAGG
# Outline: (§1)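 Scanned fluorescence from custom Agilent 4×180K protein-binding microarrays was regression-normalized. Binding z-scores use random background probes as reference. Ligand-free nuclear receptor dimers were incubated on the arrays for 1 h and detected with antibodies against each partner (one per run).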
row,Sequence,PBM binding z-score
1,GCGACTGGGGCATCAGCATGTTACCATAACTTAA,-0.404
2,GGTTACGGGTCAAAGGTTATAGCATGAATAGAAT,0.33
3,CCGACTGGGGCAAAGGTTACTATACTCAGTACGA,-0.197
4,CGTCCAAGGTCTGCAGGTCAGTGAAAGCGACGTG,-0.0329
5,TATACAGGGTCAACGGCCAGAGTACGAATGTCGA,1.05
6,ACAGACAGGAGATGAAGGTAACTCAGGCTATCAT,0.773
7,CCTTCCGGGTCACTGACAGGTTATAGCATTTGGA,2.25
8,CCTACCGGGCCAAGGTCATTGATCAGTCAAAGCA,2.77
9,CGTCCAAGGTCACTGCTAGGTCAGTGAAAGCATT,3.39
10,TCGAGTAGGTTAGTCGGGGCATTCACCCAACATA,0.381
11,ATCTCTAGGTGAGACTCAGTTCAGTGAAGAACGC,0.42
12,CGTCCAAGTTCAAGGTCAGTGAAAGAGACTCGAA,2.47
13,CTCGAAAGATCGGTTGAGGTGAGTATACGGATAA,0.715
14,CAAACTAGGTCACGAAAGGTCATAGTCGAATGAC,2.8
15,ACTAGCAGGCCAATTTTGGGTCACTCAAACAAAG,1.24
16,CAGCCCAGGTCAGGGCCAGTATAGGAGGAACGTT,1.48
17,ATCGAAAGGTCGCGAGGTGAGTATACAGAAAGGC,0.86
18,CCAGACAGGTGTAAGGTAACTCAGTCTGGTACGC,1.21

# Tested on: VDR:RXRa (NR concentration 270 nM, RXRa partner concentration 90 nM)
# Experiment: as above
# Outline: as §1
row,Sequence,PBM binding z-score
1,ATCGAAAGGACGAAGGTGAGTATACCCACCCGAA,-0.276
2,ATCTTTAGGTAACAAGTTCAGTGAAAGAGAGGAC,1.81
3,CGTACTGGGCCATTCAGAGGTCATTGATCATATG,4.27
4,CGTCCAAGGTCAAAGATCAGTGAAGAGATGACGG,4.44
5,CGTGCTAGGTCAATGGTCAGCTAAAGCAGCTCGC,0.97
6,TAGCCTAGGTCATTGGGCCAGAATAGTACGCATC,2.01
7,TCGAGTAGGTTAGGGGCATGCAGAATGGCGTCGA,0.195
8,TGTCAAAGTTCAAAGGTAACGTGAGTATCCACAC,5.2
9,AGAATCAGGTTATACGTAGATCAGGGAAGAAAGT,0.368
10,CCTATTGGGCCATTCAGAGGTCATTGATCATATG,3.98
11,ACAGACAGGTGAGTGAAGGTAACTCCGCTGGACG,-0.433
12,CCGACTGGGGCATAATGTTACCATAAGCCAGCCC,-0.48
13,TAGCCTAGGACATTGGGCCAGTATAGTACGCATC,-0.544
14,CGAACTAGGTTATTGACAGGACAGTGAATAGTAA,0.204
15,TCTGCTAGGTTAACGATGGTCAGCTAATCTGCTA,-0.0905
16,CCTGCTAGGTCAATGGTCAGCTACAGCAGCTCGC,0.991
17,CGTCCAAGGTTAGCAGGTCAGTGAAAGCGACGTG,1
18,GGAACGAGGGCAAATTTGATAGCATCTGTCGACG,0.619
19,AGCTCTAGGTAACAAGTTCAGTGAAAGAGAGGAC,1.94
20,GATCCAGGGTCAAGGCCAGAGTACGCGTATTGAT,4.58

row,Sequence,PBM binding z-score
1,ATCTCTAGGTAAGTCTCAGTTCAGTGAAGAACGC,0.65
2,CAGCCTAGGTCTGGGCCAGTATAGGAGGAACGTT,-0.828
3,GCGACTGGGGCATCAGCATGTTACCATAACTTAA,-0.304
4,GGTTACGGGTCAAAGGTTATAGCATGAATAGAAT,5.46
5,CCGACTGGGGCAAAGGTTACTATACTCAGTACGA,1.12
6,CGTCCAAGGTCTGCAGGTCAGTGAAAGCGACGTG,-0.117
7,TATACAGGGTCAACGGCCAGAGTACGAATGTCGA,4.6
8,ACAGACAGGAGATGAAGGTAACTCAGGCTATCAT,0.143
9,CCTTCCGGGTCACTGACAGGTTATAGCATTTGGA,3.83
10,CCTACCGGGCCAAGGTCATTGATCAGTCAAAGCA,3.22
11,CGTCCAAGGTCACTGCTAGGTCAGTGAAAGCATT,5.09
12,TCGAGTAGGTTAGTCGGGGCATTCACCCAACATA,2.41
13,ATCTCTAGGTGAGACTCAGTTCAGTGAAGAACGC,0.863
14,CGTCCAAGTTCAAGGTCAGTGAAAGAGACTCGAA,3.88
15,CTCGAAAGATCGGTTGAGGTGAGTATACGGATAA,-0.152
16,CAAACTAGGTCACGAAAGGTCATAGTCGAATGAC,6.92
17,ACTAGCAGGCCAATTTTGGGTCACTCAAACAAAG,0.456
18,CAGCCCAGGTCAGGGCCAGTATAGGAGGAACGTT,0.803
19,ATCGAAAGGTCGCGAGGTGAGTATACAGAAAGGC,3.53
20,CCAGACAGGTGTAAGGTAACTCAGTCTGGTACGC,0.0147

# Tested on: VDR homodimer (NR concentration 270 nM)
# Experiment: as above
# Outline: as §1
row,Sequence,PBM binding z-score
1,ATCGAAAGGACGAAGGTGAGTATACCCACCCGAA,-0.271
2,ATCTTTAGGTAACAAGTTCAGTGAAAGAGAGGAC,2.79
3,CGTACTGGGCCATTCAGAGGTCATTGATCATATG,3.81
4,CGTCCAAGGTCAAAGATCAGTGAAGAGATGACGG,2.6
5,CGTGCTAGGTCAATGGTCAGCTAAAGCAGCTCGC,0.301
6,TAGCCTAGGTCATTGGGCCAGAATAGTACGCATC,1.12
7,TCGAGTAGGTTAGGGGCATGCAGAATGGCGTCGA,0.0612
8,TGTCAAAGTTCAAAGGTAACGTGAGTATCCACAC,4.31
9,AGAATCAGGTTATACGTAGATCAGGGAAGAAAGT,0.381
10,CCTATTGGGCCATTCAGAGGTCATTGATCATATG,3.79
11,ACAGACAGGTGAGTGAAGGTAACTCCGCTGGACG,-0.537
12,CCGACTGGGGCATAATGTTACCATAAGCCAGCCC,-0.295
13,TAGCCTAGGACATTGGGCCAGTATAGTACGCATC,-0.291
14,CGAACTAGGTTATTGACAGGACAGTGAATAGTAA,0.278
15,TCTGCTAGGTTAACGATGGTCAGCTAATCTGCTA,-0.957
16,CCTGCTAGGTCAATGGTCAGCTACAGCAGCTCGC,0.15
17,CGTCCAAGGTTAGCAGGTCAGTGAAAGCGACGTG,0.443
18,GGAACGAGGGCAAATTTGATAGCATCTGTCGACG,0.807
19,AGCTCTAGGTAACAAGTTCAGTGAAAGAGAGGAC,2.64
20,GATCCAGGGTCAAGGCCAGAGTACGCGTATTGAT,2.04

row,Sequence,PBM binding z-score
1,ATCTCTAGGTAAGTCTCAGTTCAGTGAAGAACGC,1.72
2,CAGCCTAGGTCTGGGCCAGTATAGGAGGAACGTT,-0.974
3,GCGACTGGGGCATCAGCATGTTACCATAACTTAA,-0.64
4,GGTTACGGGTCAAAGGTTATAGCATGAATAGAAT,1.64
5,CCGACTGGGGCAAAGGTTACTATACTCAGTACGA,0.164
6,CGTCCAAGGTCTGCAGGTCAGTGAAAGCGACGTG,-0.462
7,TATACAGGGTCAACGGCCAGAGTACGAATGTCGA,2.95
8,ACAGACAGGAGATGAAGGTAACTCAGGCTATCAT,0.239
9,CCTTCCGGGTCACTGACAGGTTATAGCATTTGGA,1.3
10,CCTACCGGGCCAAGGTCATTGATCAGTCAAAGCA,3.08
11,CGTCCAAGGTCACTGCTAGGTCAGTGAAAGCATT,3
12,TCGAGTAGGTTAGTCGGGGCATTCACCCAACATA,0.754
13,ATCTCTAGGTGAGACTCAGTTCAGTGAAGAACGC,0.761
14,CGTCCAAGTTCAAGGTCAGTGAAAGAGACTCGAA,4.98
15,CTCGAAAGATCGGTTGAGGTGAGTATACGGATAA,-0.316
16,CAAACTAGGTCACGAAAGGTCATAGTCGAATGAC,3.75
17,ACTAGCAGGCCAATTTTGGGTCACTCAAACAAAG,-0.032
18,CAGCCCAGGTCAGGGCCAGTATAGGAGGAACGTT,0.168
19,ATCGAAAGGTCGCGAGGTGAGTATACAGAAAGGC,0.971
20,CCAGACAGGTGTAAGGTAACTCAGTCTGGTACGC,0.39
